# Measured values reported in PubChem BioAssay.
# Activity calls are given as the source filed them.
# Experiments:
# [1] = tested on: PRMT1 (protein arginine N-methyltransferase 1); experiment: PRMT1 binders on small-molecule microarrays, primary screen, biochemical, small-molecule microarray, 635 nm fluorescence (AID 1088); conditions: small-molecule microarray binding, higher = more signal;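 note: binding of Prmt1 protein to compounds spotted on small-molecule microarray slides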
# [2] = yeast growth modulation, basal conditions, primary screen, YJM789 clinical isolate, OD600, 24 h (AID 1089);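 note: growth of clinical yeast isolate S. cerevisiae YJM 789 seeded 1000 cells per well; test concentration not given here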; conditions: S. cerevisiae YJM789 growth, higher = more signal, called active from +8 up or from −8 down
# [3] = fission yeast growth modulation, primary screen, strain 972, OD600, 24 h, no modulator (AID 1090);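 note: basal condition with compound alone and no growth modifier present; test concentration not given here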; conditions: S. pombe 972 growth, higher = more signal, called active from +8 up or from −8 down
# [4] = S. cerevisiae growth modulation with rapamycin, primary screen, strain BY4716, OD600, 96 h (AID 1091); conditions: higher = more signal, called active from +8 up or from −8 down; note: test concentration not given here
# [5] = target: Torsin-1A-interacting protein 2 (Homo sapiens) (UniProt Q8NFQ8); experiment: LULL1 binders on small-molecule microarray, primary screen, cell lysate, human LULL1 lysate, 635/667 nm fluorescence (AID 1092); conditions: hLULL1 lysate binding, 635 nm fluorescence, higher = more signal;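 note: probe is lysate of COS7 cells overexpressing human LULL1; score merges per-feature 667 nm fluorescence with signal-to-noise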
# [6] = E. coli growth modulation, two-sided OD650, primary screen, E. coli filamentation project, strain DRC41, 24 h (AID 1093); conditions: OD650, 24 h, higher = more signal, called active from +8 up or from −8 down;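 note: MC1000 strain lacking acrAB efflux and sulA so SOS filamentation is blocked; test concentration not given here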
# [7] = small-molecule microarray binders of probe aLefty2, primary screen, biochemical, biotinylated probe, 635/667 nm fluorescence (AID 1094); conditions: higher = more signal;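 note: score merges spot fluorescence near 667 nm with spot signal-to-noise ratio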
# [8] = tested on: Noggin (protein binding on small-molecule microarray); experiment: Noggin binders on small-molecule microarray, primary screen, biochemical, 635/667 nm fluorescence (AID 1095); conditions: 635 nm fluorescence, higher = more signal;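 note: score merges 667 nm feature fluorescence with signal to noise over triplicate slides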
# [9] = target: Neurogenic locus notch homolog protein 3 (Homo sapiens) (UniProt Q9UM47); experiment: NOTCH3 binders on small-molecule microarray, primary screen, biochemical, 635/667 nm fluorescence (AID 1096); conditions: NOTCH3 binding, 635 nm fluorescence, higher = more signal
# [10] = small-molecule microarray binders of probe aEGFR, primary screen, biochemical, biotinylated probe, 635/667 nm fluorescence (AID 1097); conditions: higher = more signal;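 note: probe is a biotinylated anti-EGFR antibody binding compounds printed on slides; score combines fluorescence near 667 nm and signal to noise of each spot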
# [11] = tested on: Plasmodium falciparum Sir2 (PF13_0152, Sir2A); experiment: pfSir2 binders on small-molecule microarrays, primary screen, biochemical, small-molecule microarray, 635 nm fluorescence (AID 1098); conditions: small-molecule microarray binding, fluorescence 635 nm; higher = more signal;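 note: score merges spot fluorescence intensity with its signal-to-noise ratio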
# [12] = small-molecule microarray binders of probe aDKK1, primary screen, biochemical, biotinylated probe, 635/667 nm fluorescence (AID 1099); conditions: higher = more signal;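 note: score merges 667nm spot fluorescence with signal to noise across triplicate slides; reference of the scale not given here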
# [13] = small-molecule microarray binders of probe aCHRDL2, primary screen, biochemical, biotinylated probe, 635/667 nm fluorescence (AID 1100); conditions: higher = more signal
# [14] = splicing luciferase reporter signal modulators, primary screen, spliceosome inhibition project, cell-based, HEK293, splice +/- reporter (AID 1101); conditions: luminescence, 24 h, higher = more signal, called active from +8 up or from −8 down;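 note: HEK293 cells carrying a splicing-competent luciferase reporter gene; test concentration not given here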
# [15] = target: Fibroblast growth factor 10 (Homo sapiens) (UniProt O15520); experiment: FGF10 binders on small-molecule microarrays, primary screen, biochemical, small-molecule microarray, 635 nm fluorescence (AID 1102); conditions: FGF10 binding, fluorescence 635 nm, higher = more signal
# [16] = tested on: glycogen synthase kinase-3 (GSK3A per assay name; protocol says GSK3B); experiment: GSK3 binders on small-molecule microarrays, primary screen, biochemical, small-molecule microarray, 635 nm fluorescence, GSK3A (AID 1103); conditions: small-molecule microarray binding, fluorescence 635 nm; higher = more signal; note: the record names both GSK3A and GSK3B
# [17] = target: Epidermal growth factor receptor (Homo sapiens) (UniProt P00533); experiment: EGFR binders on small-molecule microarrays, primary screen, biochemical, small-molecule microarray, 635 nm fluorescence (AID 1104); conditions: EGFR binding, higher = more signal;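 note: score merges 667 nm emission intensity with spot signal to noise over triplicate slides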
# [18] = target: Follistatin-related protein 3 (Homo sapiens) (UniProt O95633); experiment: FSTL3 binders on small-molecule microarrays, primary screen, biochemical, small-molecule microarray, 635 nm fluorescence (AID 1105); conditions: FSTL3 binding, higher = more signal;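 note: score merges emission near 667 nm and signal to noise per printed spot across three slides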
# [19] = target: Dickkopf-related protein 1 (Homo sapiens) (UniProt O94907); experiment: DKK1 binders on small-molecule microarrays, primary screen, biochemical, small-molecule microarray, 635 nm fluorescence scan (AID 1106); conditions: DKK1 binding, higher = more signal;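 note: score merges emission near 667 nm with signal to noise over three replicate slides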
# [20] = tested on: Inhibin beta A chain (activin A); experiment: INHBA (activin A) binders on microarrays, primary screen, biochemical, small-molecule microarray, 635 nm fluorescence scan (AID 1107); conditions: small-molecule microarray binding, higher = more signal;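 note: mouse activin A protein probed at 4.33 µg/mL on printed slides; score merges bound-protein fluorescence near 667 nm with spot signal-to-noise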
# Chain of Fibroblast growth factor 10 (Homo sapiens) (O15520 whole entry, looked up): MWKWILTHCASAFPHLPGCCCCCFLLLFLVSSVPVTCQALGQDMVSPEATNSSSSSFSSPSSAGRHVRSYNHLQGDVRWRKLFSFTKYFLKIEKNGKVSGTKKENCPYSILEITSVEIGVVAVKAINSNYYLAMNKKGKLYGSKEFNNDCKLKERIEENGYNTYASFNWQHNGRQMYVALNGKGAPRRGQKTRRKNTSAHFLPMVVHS
# Chain of Neurogenic locus notch homolog protein 3 (Homo sapiens) (Q9UM47 whole entry, looked up): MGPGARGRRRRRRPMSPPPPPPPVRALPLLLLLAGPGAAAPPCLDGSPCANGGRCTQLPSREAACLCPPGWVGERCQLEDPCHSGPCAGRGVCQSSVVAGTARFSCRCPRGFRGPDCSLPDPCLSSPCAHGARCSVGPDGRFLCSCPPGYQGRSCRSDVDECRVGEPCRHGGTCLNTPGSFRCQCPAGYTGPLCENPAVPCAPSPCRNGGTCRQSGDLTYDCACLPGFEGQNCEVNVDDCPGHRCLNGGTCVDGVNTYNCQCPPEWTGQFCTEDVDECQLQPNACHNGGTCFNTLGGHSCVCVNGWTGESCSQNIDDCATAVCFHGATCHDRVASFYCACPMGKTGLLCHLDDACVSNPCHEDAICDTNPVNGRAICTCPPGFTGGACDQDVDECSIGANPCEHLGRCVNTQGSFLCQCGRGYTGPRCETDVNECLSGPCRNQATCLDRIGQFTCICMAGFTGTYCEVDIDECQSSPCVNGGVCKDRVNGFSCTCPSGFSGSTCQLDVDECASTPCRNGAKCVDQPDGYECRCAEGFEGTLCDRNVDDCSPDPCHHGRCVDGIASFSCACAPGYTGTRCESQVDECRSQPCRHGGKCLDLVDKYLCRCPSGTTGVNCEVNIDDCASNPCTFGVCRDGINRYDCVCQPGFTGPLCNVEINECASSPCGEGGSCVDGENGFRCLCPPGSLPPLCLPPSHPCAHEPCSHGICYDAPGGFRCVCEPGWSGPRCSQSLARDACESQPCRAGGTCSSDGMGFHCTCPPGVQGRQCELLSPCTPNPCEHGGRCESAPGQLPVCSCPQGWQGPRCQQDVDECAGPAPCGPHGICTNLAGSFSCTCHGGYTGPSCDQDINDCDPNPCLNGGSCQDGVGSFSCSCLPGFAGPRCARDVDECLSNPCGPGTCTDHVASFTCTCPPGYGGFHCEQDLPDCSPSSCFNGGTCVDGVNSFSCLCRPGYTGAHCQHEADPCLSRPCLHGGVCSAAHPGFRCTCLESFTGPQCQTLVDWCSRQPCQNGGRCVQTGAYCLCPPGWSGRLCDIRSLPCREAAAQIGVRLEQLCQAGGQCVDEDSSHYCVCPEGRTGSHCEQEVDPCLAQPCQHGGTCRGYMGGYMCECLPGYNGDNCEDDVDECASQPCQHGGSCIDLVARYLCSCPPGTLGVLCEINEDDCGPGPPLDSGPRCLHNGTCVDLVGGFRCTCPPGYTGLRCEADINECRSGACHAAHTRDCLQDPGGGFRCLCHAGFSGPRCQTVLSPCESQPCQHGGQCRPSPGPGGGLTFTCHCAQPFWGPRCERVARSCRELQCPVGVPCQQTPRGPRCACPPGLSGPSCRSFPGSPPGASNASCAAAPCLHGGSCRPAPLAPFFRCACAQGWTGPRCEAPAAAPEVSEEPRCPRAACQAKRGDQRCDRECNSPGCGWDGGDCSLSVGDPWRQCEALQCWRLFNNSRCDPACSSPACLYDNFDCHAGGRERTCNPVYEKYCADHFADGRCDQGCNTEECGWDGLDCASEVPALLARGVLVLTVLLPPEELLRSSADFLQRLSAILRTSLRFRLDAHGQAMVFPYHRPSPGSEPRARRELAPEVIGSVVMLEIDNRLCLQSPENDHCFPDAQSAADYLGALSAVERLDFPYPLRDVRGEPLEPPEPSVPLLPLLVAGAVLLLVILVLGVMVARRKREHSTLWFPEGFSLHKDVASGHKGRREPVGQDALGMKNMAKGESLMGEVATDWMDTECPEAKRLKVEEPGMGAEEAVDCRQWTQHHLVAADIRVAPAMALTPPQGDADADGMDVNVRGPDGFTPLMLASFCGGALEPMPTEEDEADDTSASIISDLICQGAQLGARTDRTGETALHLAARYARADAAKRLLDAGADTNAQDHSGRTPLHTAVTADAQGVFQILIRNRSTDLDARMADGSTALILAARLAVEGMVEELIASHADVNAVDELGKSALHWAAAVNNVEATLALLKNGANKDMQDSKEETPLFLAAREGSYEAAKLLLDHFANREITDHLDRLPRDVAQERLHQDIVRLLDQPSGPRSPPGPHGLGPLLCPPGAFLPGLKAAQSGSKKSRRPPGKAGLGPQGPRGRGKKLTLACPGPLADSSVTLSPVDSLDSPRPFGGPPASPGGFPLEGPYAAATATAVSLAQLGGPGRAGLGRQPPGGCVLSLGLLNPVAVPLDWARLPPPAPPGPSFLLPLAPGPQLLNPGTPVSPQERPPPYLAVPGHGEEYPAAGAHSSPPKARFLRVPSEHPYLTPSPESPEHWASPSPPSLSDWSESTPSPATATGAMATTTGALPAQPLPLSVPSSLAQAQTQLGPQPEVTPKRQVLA
# Chain of Dickkopf-related protein 1 (Homo sapiens) (O94907 whole entry, looked up): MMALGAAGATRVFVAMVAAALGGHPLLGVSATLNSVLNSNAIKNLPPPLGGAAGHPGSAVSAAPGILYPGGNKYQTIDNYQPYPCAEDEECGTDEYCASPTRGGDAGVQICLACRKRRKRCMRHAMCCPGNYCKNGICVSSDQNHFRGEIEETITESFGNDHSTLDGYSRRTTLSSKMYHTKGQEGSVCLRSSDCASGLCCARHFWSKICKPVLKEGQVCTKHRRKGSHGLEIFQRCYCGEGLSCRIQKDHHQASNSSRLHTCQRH
# Chain of Follistatin-related protein 3 (Homo sapiens) (O95633 whole entry, looked up): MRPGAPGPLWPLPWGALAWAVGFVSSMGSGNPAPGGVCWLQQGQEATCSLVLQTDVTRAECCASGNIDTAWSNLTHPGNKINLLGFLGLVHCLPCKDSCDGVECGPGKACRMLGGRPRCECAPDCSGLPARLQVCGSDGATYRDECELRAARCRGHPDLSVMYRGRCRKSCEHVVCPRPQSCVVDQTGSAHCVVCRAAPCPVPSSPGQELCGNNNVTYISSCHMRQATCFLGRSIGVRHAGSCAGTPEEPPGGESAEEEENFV
# Chain of Epidermal growth factor receptor (Homo sapiens) (P00533 whole entry, looked up): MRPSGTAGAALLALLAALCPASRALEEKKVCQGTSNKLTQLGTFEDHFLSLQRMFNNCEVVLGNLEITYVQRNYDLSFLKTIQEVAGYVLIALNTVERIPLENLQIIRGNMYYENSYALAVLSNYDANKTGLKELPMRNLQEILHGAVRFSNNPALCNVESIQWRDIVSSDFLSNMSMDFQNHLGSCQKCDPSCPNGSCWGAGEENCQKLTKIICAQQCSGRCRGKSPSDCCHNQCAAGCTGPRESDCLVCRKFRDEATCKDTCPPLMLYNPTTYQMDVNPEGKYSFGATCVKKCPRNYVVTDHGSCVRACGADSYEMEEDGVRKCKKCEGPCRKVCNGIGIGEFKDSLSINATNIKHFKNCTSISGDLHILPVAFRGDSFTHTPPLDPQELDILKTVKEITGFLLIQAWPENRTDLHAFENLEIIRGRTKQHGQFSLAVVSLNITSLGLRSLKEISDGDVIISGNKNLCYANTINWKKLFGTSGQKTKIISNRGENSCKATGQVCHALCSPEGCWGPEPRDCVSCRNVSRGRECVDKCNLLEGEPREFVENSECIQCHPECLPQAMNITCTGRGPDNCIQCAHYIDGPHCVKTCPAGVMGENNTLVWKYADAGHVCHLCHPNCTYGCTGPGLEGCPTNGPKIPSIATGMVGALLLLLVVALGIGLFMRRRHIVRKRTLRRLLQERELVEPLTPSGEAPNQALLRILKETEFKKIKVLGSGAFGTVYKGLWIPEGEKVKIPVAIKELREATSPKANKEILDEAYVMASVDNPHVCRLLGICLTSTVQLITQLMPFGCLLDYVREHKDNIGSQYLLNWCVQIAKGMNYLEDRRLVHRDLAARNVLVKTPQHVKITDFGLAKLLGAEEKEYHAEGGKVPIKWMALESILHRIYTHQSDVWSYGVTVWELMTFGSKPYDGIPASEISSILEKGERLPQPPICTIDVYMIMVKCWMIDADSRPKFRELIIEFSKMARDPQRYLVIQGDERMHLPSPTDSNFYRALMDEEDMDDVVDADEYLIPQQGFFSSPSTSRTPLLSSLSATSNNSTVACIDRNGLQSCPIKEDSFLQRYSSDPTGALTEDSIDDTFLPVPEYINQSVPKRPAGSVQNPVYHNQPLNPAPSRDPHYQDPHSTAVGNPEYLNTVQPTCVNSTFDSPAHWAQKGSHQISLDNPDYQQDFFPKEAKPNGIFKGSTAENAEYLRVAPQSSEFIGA
# Chain of Torsin-1A-interacting protein 2 (Homo sapiens) (Q8NFQ8 whole entry, looked up): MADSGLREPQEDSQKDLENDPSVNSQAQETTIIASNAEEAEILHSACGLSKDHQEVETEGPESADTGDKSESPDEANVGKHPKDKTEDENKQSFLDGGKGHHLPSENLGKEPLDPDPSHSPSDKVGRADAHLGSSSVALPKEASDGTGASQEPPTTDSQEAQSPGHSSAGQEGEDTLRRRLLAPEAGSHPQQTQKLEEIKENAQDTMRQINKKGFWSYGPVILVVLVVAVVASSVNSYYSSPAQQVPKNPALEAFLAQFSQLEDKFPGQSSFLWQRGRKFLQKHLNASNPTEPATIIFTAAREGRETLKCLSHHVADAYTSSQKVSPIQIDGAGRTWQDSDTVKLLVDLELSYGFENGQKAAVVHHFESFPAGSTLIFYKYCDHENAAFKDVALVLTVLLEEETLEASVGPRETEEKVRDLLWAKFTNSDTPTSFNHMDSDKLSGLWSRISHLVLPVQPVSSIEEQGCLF
Structure (SMILES),composite z-score [1],z-score [2],z-score [3],z-score [4],composite z-score [5],z-score [6],composite z-score [7],composite z-score [8],composite z-score [9],composite z-score [10],composite z-score [11],composite z-score [12],composite z-score [13],z-score [14],composite z-score [15],composite z-score [16],composite z-score [17],composite z-score [18],composite z-score [19],composite z-score [20]
COC(=O)[C@H](C)NC(=O)CCC1CC(OC(=O)NCc2ccc3c(c2)OCO3)CC2(CCCC(COC(=O)NCC3CCCCC3)O2)O1 (stereo not given in full),1.46,0.147 (inactive),0.803 (inactive),1.45 (inactive),2.28,-0.0678 (inactive),-0.0576,1.1,1.1,-0.0139,0.74,-0.21,-0.647,0.507 (inactive),1.29,0.98,0.621,1.07,0.822,-0.144
C#CCCCON=C1C[C@@H](O)[C@@H](O)[C@@H]2[C@@H]3C(=O)N(CC)C(=O)[C@@H]3CC[C@@H]12,0.677,-0.0246 (inactive),0.267 (inactive),1.25 (inactive),0.187,0.439 (inactive),-0.0478,0.167,0.426,-0.0972,0.254,-0.129,-0.697,0.401 (inactive),1.18,0.545,0.631,0.496,0.628,-0.236
CON=C(C)CCC(=O)OC[C@H]1O[C@H](c2ccccc2)C=C[C@@H]1Oc1ccc(OC)cc1,0.0846,1.34 (inactive),-0.241 (inactive),1.4 (inactive),-0.225,0.403 (inactive),-0.176,0.411,-0.0061,-0.0783,0.712,-0.174,-0.15,0.115 (inactive),0.142,-0.496,0.213,0.189,0.474,0.854
CCOC(=O)[C@H](CC(C)C)NC(=O)CCC1CC(OC(=O)NCc2ccc3c(c2)OCO3)CC2(CCCC(COC(=O)NCc3cccc(C(F)(F)F)c3)O2)O1 (stereo not given in full),0.312,0.518 (inactive),0.486 (inactive),1.29 (inactive),0.851,-0.772 (inactive),-0.154,0.184,0.082,-0.171,0.15,-0.229,-0.031,-0.235 (inactive),0.418,-0.319,0.242,0.395,0.355,0.348
O=C1[C@H]2[C@H]3[C@H](O)[C@H](O)CC(=NOCc4ccccc4)[C@H]3CC[C@H]2C(=O)N1Cc1ccc2c(c1)OCO2,0.437,-0.627 (inactive),-0.674 (inactive),-1.53 (inactive),1.1,1.26 (inactive),-0.0766,0.273,0.546,0.0102,0.297,-0.208,-0.424,0.889 (inactive),0.322,0.238,0.338,0.534,0.582,0.157
O=C1[C@H]2[C@H]3[C@H](O)[C@H](O)CC(=NO[C@@H]4O[C@H](CO)[C@@H](O)[C@H](O)[C@H]4O)[C@H]3CC[C@H]2C(=O)N1c1cccc(Oc2ccccc2)c1,0.69,-0.513 (inactive),0.0816 (inactive),-0.642 (inactive),0.543,0.563 (inactive),-0.253,0.329,0.861,-0.0549,0.0739,-0.187,-0.478,0.0512 (inactive),0.73,0.67,0.508,0.598,0.71,-0.204
C[n+]1ccc(-c2ccc(CO)cc2)cc1,1.37,-1.14 (inactive),-0.902 (inactive),3.9 (inactive),-0.202,0.917 (inactive),0.149,0.634,1.06,-0.188,-1.19,0.116,0.808,1.29 (inactive),0.747,-0.435,1.51,1.6,0.953,2.16
CC(C)[C@@H](OCc1ccccc1)[C@H](C)C=NOC[C@@H](O)COCc1ccco1,-0.0832,-1.64 (inactive),-4.1 (inactive),-1.15 (inactive),-0.425,0.799 (inactive),-0.364,0.0964,-0.0957,-0.357,-0.887,-0.869,-0.666,-0.129 (inactive),-0.557,-0.279,-1.11,-0.94,-1.62,-3.73
CCOC(=O)[C@H](Cc1ccccc1)NC(=O)CCC1CC(OC(=O)NCc2ccc3c(c2)OCO3)CC2(CCCC(COC(=O)NCCC(C)C)O2)O1 (stereo not given in full),1.54,0.648 (inactive),-0.29 (inactive),-0.2 (inactive),1.95,-0.167 (inactive),0.0224,0.614,0.671,-0.068,1.21,-0.197,-0.287,0.0184 (inactive),1.12,0.18,-0.0617,0.743,0.415,0.367
O=C(NN=C1C[C@@H](O)[C@@H](O)[C@@H]2[C@@H]3C(=O)N(Cc4ccccc4)C(=O)[C@@H]3CC[C@@H]12)OCc1ccccc1,-0.395,-0.227 (inactive),-0.148 (inactive),-0.413 (inactive),-0.802,0.258 (inactive),-0.112,0.509,0.188,0.0551,0.0168,-0.293,-0.284,-0.566 (inactive),0.0818,0.329,0.263,0.31,0.357,0.198
CO[C@@H]1COC(=O)CC=C[C@@H](C)[C@H](OC)COC(=O)[C@@H](C)COC(=O)CC=C[C@H]1C,0.263,0.659 (inactive),-0.155 (inactive),1.2 (inactive),-0.915,0.421 (inactive),-0.317,0.496,-0.81,-0.616,0.474,-0.803,-1.29,0.166 (inactive),-0.55,0.0478,0.354,0.734,1.37,1.85
O=C1C[C@@H](O)[C@@H](O)[C@@H]2[C@@H]3C(=O)N(c4cccc(Oc5ccccc5)c4)C(=O)[C@@H]3CC[C@H]12,-0.129,0.157 (inactive),0.462 (inactive),0.469 (inactive),0.685,0.378 (inactive),-0.156,0.292,1.02,-0.145,0.326,-0.18,-0.709,0.218 (inactive),0.595,0.572,0.573,0.814,0.846,-0.173
C#CCCCON=C1C[C@@H](O)[C@@H](O)[C@@H]2[C@@H]3C(=O)N(c4cccc(Oc5ccccc5)c4)C(=O)[C@@H]3CC[C@H]12,-0.684,0.74 (inactive),0.202 (inactive),-0.284 (inactive),-0.204,0.676 (inactive),-0.172,-0.738,-0.581,-0.213,1.06,-0.406,0.155,-0.558 (inactive),-0.948,-1.56,-0.356,-0.845,-0.557,-0.69
